High-throughput results from PubChem.
An excerpt weighted towards active compounds, which were near 1.7% of everything screened.
SUMO1 PPI mod = alters human SUMO1 binding to SIM partners; inhibition, % at 20 µM; SUMO1 binding to a labelled peptide, TR-FRET, 1 h; P63165; 360,000 tested, 0.33% active; in the data active = inhibition above about 37%
Neddylation inh = inhibitors of human cullin neddylation. P61081+Q13564. TR-FRET cullin neddylation, biochemical. inhibition, % at 25 µM. 360,000 tested, 0.58% active; in the data active = inhibition above about 36%
Target sequence (P61081 whole entry, looked up): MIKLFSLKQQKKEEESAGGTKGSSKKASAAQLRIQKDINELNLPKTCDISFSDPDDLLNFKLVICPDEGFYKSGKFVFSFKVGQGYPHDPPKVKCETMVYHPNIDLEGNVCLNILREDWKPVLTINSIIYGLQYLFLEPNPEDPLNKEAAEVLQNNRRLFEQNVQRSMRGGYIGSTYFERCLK
Target sequence (Q13564 whole entry, looked up): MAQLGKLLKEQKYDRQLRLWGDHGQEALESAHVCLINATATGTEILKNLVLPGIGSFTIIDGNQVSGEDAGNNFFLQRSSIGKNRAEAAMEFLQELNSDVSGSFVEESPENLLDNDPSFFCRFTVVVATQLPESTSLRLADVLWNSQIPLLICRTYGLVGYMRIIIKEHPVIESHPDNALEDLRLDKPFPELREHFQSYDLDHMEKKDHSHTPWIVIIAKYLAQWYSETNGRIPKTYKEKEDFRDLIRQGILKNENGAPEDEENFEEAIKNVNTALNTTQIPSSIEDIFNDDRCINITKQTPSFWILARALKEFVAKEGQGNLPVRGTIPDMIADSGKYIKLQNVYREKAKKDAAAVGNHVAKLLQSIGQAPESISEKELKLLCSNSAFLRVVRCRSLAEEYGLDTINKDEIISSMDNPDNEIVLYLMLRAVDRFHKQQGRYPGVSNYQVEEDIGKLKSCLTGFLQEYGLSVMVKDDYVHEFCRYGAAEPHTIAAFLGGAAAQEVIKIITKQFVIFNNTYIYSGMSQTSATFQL
Rin1-Abl PPI inh = human Rin1-Abl interaction inhibition; P00519+Q13671; TR-FRET Rin1/Abl binding, biochemical; inhibition, % at 7.35 µM; 360,000 tested, 0.4% active; AID 588664; in the data active = inhibition above about 5%, passing the limit was not always enough
ATG4B inh = blocks human ATG4B protease cleavage of LC3 substrate. Q9Y4P1. ATG4B cleavage of LC3-PLA2, NBD-HPC fluorescence, 1 h. inhibition, % at 8.33 µM. 340,000 tested, 0.51% active; in the data active = inhibition above about 40%
Rin1-Abl confirm = Rin1-Abl interaction inhibition confirmation. TR-FRET Rin1-Abl binding, purified proteins. inhibition, % at 7.35 µM. 1,300 tested, 49% active. shares compounds with Rin1-Abl PPI inh
GFP quench-1 = counter-screen for Rin1-Abl inhibitors: GFP fluorescence quenchers; shares compounds with Rin1-Abl PPI inh; inhibitors/quenchers counterscreen; inhibition, % at 6.75 µM; 1,300 tested, 8.5% active;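 also: ABL1-eGFP fusion protein alone without its partner RIN1-SBP; 0% = protein with vehicle and 100% = wells lacking protein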
GFP quench dose = counter-screen for Rin1-Abl inhibitors: GFP quenchers, dose response | shares compounds with Rin1-Abl PPI inh | GFP fluorescence interference/quenching counterscreen | IC50, µM | 230 tested, under 10 active | AID 602182; call rule not given here;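 also: ABL1-eGFP fusion protein alone without its RIN1 binding partner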
GFP quench-2 = GFP quenching artifact for Rin1-Abl inhibitor hits | shares compounds with Rin1-Abl PPI inh | GFP fluorescence quenching counterscreen, biochemical | IC50, µM | 25 tested, under 10 active; call rule not given here
Starred values were filed as active, the others as inactive; · = no result given. Rule as the data show it, unless noted: active = inhibition above about 6.5%; inactive = the rest.

SMILES	SUMO1 PPI mod	Neddylation inh	Rin1-Abl PPI inh	ATG4B inh	Rin1-Abl confirm	GFP quench-1	others
O=C(CCn1c(=O)oc2ccccc21)NC1=NCCS1	-3	-9	10.0*	-9	-2	0
C#CCNC(=O)c1ccc2sc([C@@H]3O[C@H](CO)[C@H](O)[C@H](O)[C@H]3O)nc2c1	0	5	3	·	·	·
CCOC(=O)C1CCN(C(=O)Nc2ccc(NC(=O)C3CCN(C(=O)OCC)CC3)cc2)CC1	-3	-3	14*	-1	11*	0
CC1=CC(C)(C)N(S(=O)(=O)c2ccc(C)cc2)c2ccc(C)cc21	3	0	-4	-9	·	·
Cc1cccc(NC(=O)NCc2ccc3c(c2)cc(C)n3C)c1	-45	-111	7.8*	7	-20	-1
O=C(NCCO)c1ccc2nc(-c3ccco3)c(-c3ccco3)nc2c1	44*	-24	10.0*	5	4	14*
Cc1ccccc1C(=O)NNC(=O)CCc1ccccc1	2	-6	1	2	·	·
Cc1ccc(Nc2nc(N)nc(CSc3nnc(-c4ccncc4)o3)n2)cc1	5	4	9.6*	-16	10*	0
CN1CCN(C(=O)c2cccc(-c3cc(O)c4ncccc4c3)c2)CC1	-21	-2	26*	-3	33*	7.4*
O=c1cc(-c2ccc(O)c(O)c2)oc2cc(O)c([C@@H]3O[C@H](CO)[C@@H](O)[C@H](O)[C@H]3O)c(O)c12	-19	-39	22*	-1	28*	10*
CN(CC(=O)Nc1ccccc1Br)C(=O)CNC(=O)c1ccc(Oc2ccccc2)cc1	2	-3	7.6*	-6	-2	0
CC(C)(C)OC(=O)N1CCC(C(=O)Nc2ccc(C(=O)N3CCCCC3)cc2)CC1	10	-1	25*	-2	17*	0	GFP quench dose=>68
CC(=O)c1cccc(N(CC(=O)NC2CCCC2)C(=O)c2ccc(C)s2)c1	-1	-9	7.5*	-4	-1	-1
Oc1ccc(/C=N/Nc2cccc(Cl)n2)c(O)c1	-9	-6	8.1*	-9	2	1
Cc1ccc(F)c(S(=O)(=O)NC(=O)C2(C)CCN2C(=O)CC2CCCCC2)c1 (centres undefined)	3	2	-1	·	·	·
COc1ccc(N2CCN(C(=O)c3cc(S(=O)(=O)N4CCCCCC4)ccc3OC)CC2)cc1	-2	6	-3	0	·	·
CCOCC(=O)N1CCc2ccccc21	2	0	6.3*	3	-1	2
CCCCSc1nnc2[nH]c(=O)cc(N)n12	14	-3	3	2	·	·
CC12CN3CC(C)(CN(C1)C3c1ccccc1F)C2 (centres undefined)	0	0	6.1*	5	-3	-1
COc1cccc(/C=C/C(=O)NCc2cn3cc(Cl)ccc3n2)c1	-1	20	5.2*	5	2	-1
O=c1ccn([C@@H]2O[C@H](CNS(=O)(=O)C3CC3)[C@@H](O)[C@H]2O)c(=O)[nH]1	-1	-9	-2	2	·	·
CCN(CC)c1ccc(N=C2C=CC(=O)C=C2NC(C)=O)cc1	-29	-18	5	-18	·	·
O=C(Cc1ccc(NC(=O)C2CCN(C(=O)C3CCCC3)CC2)cc1)Nc1ccc(C(=O)N2CCOCC2)cc1	4	0	67*	-6	70*	-1	GFP quench dose=>68;GFP quench-2=>68
CC1(C)Cc2nc3sc4c(=O)[nH]cnc4c3cc2CS1	14	11	45*	1	41*	0	GFP quench dose=>68
O=C(Nc1ccc(C(=O)OC[C@@H]2CCCN3CCCC[C@H]23)cc1)c1cccc(Br)c1	-4	9	8.5*	-2	10*	-1
SMILES	SUMO1 PPI mod	Neddylation inh	Rin1-Abl PPI inh	ATG4B inh	Rin1-Abl confirm	GFP quench-1	others
CC1=NN(c2ccc(S(=O)(=O)O)cc2Cl)C(=O)C1	37	9	1	9	·	·
COc1ccc(Nc2nc(-c3cccc([N+](=O)[O-])c3)nc3ccccc23)cc1	-1	-3	5.7*	28	-1	0
Cc1ccc(OCCCNC2CCCC2)cc1	5	-5	1	-12	·	·
Cc1nnc(Cc2ccccc2)c2n[nH]c(C)c12	1	-5	-3	·	·	·
CCCc1cc(N2CCN(c3ccccn3)CC2)n2nc(C)c(-c3ccccc3)c2n1	2	-160	8.1*	-8	0	0
C=CCn1c(SCC(=O)Nc2ccc3c(c2)OCO3)nnc1-c1ccccc1	-2	4	2	10	·	·
COc1cccc(C(=O)N2CCC[C@H]2C(=O)N2CCC[C@H]2C(=O)N[C@@H](C)c2ccccc2)c1	-3	1	·	·	·	·
O=C(Nc1ccc(C(=O)N2CCOCC2)cc1)C1CCCC1	3	-8	-2	0	·	·
Cc1ccccc1NC(=O)Cc1nc(COC(=O)CSc2ccc(F)cc2)cs1	-2	3	0	·	·	·
CN1CC2(C)OC(=O)C(Cl)=C2CC1c1ccccc1 (centres undefined)	2	8	6.2*	-9	0	-2
O=C(Cc1ccc(NC(=O)C2CCN(C(=O)C3CC3)CC2)cc1)Nc1ccc(C(=O)N2CCOCC2)cc1	-6	-2	8.9*	1	9.7*	-2
COC(=O)c1ccc(NC(=O)CSc2nc3cccnc3n2C)cc1	-1	16	1	-13	·	·
CN(C)c1ccc(C=c2c3cc([N+](=O)[O-])ccc3n3c2cc(-c2ccccc2)[n+]3C)cc1	59*	-11	37*	27	4	35*
CCCCSc1cc(=O)[nH]c(N)n1	-4	5	29*	6	21*	-2	GFP quench dose=>68
CN1C[C@H]2CON(C)[C@H]2C[C@H]1c1cccc(N2CCOCC2)c1	-1	6	0	14	·	·
COc1ccc(NC(=O)Nc2cc(C)ccc2OC)cc1	0	-17	5.9*	-2	-1	-2
O=C1CNC(=O)N1CC(O)Cn1c2ccccc2c2ccccc21 (centres undefined)	0	4	24*	-14	28*	-1	GFP quench dose=>67
O=C(/C=C/c1cccc(Cl)c1)OCc1cn2cc(Cl)ccc2n1	-3	-16	-1	11	·	·
NC(=O)c1ccc(NC(=O)CSc2nncn2-c2ccccc2)cc1	4	4	0	-1	·	·
CCOCc1nnc(NC(=O)c2c(OC)cccc2OC)s1	-2	12	22*	-6	24*	0	GFP quench dose=>67
COc1cccc(-c2cnc3c(NC(C)=O)cc(-c4cccc(C(=O)NCCN(C)C)c4)cn23)c1	-56	7	-3	·	·	·
